Unmarked numbers belong to inactive results. The call rests on the fitted dose curve; in most records, active means well fitted inhibition curve with a large enough effect; inconclusive means small, poorly fitted or top-dose-only effect; inactive means no such curve, though single readings can be large or run the other way. Numbered stars: 1 amine (or outer) side, 2 acyl side, 3 side chain; on linkers, the order of the positions; unused ones are H or OH. Bridge positions count the residues as written; N and C are the ends. Square brackets hold non-standard residues; d marks the D form. Peptide text beside a SMILES is read from it. I, II: the chains in the order shown. Actinocin(9to1) = Cc1c2oc3c(C)ccc(C(=O)[*:1])c3nc-2c(C(=O)[*:2])c(N)c1=O; NMeV = CN[C@H](C(=O)O)C(C)C; Sar = CNCC(=O)O
Test: qHTS assay for measurement of the activity of small molecule inhibitors on Zika virus induced Caspase-3 activity in human astrocytoma cells (AID 1224859)
Conditions: SNB-19 ZIKV-induced caspase-3/7, luminescence, 6 h; series mostly up to 45.7 µM; activity change, negative = inhibition: at the top concentration
Excerpt: National Center for Advancing Translational Sciences [NCATS]
Johns Hopkins University School of Medicine
Increase in the Caspase-3 activity indicates an activation of apoptosis cell death pathway caused by Zika virus infection in certain types of neuronal cells including human neural progenitor cells (hNPCs), astrocytes, and astrocytoma cell line (SNB-19). This cell-based caspase-3 activity assay measures the increased caspase-3 activity in the astrocytoma cell line (SNB-19) after a 6-hour Zika virus infection with a luminescence readout. A decrease in the luminescence signal in this assay by small molecule treatment indicates an inhibitory effect of that small molecule on the Zika virus induced caspase-3 activity that may correlate with its effect on reduction of Zika virus caused cell death.
The medium for SNB-19 cells is composed of RPMI 1640 (ATCC, Cat.# 30-2001), 10% fetal bovine serum (FBS) (GE healthcare Life Sciences, Cat.# SH30071.03), and 1% Pen/Strep (Gibco, Cat.# 15140-122). A Caspase-Glo 3/7 assay kit (catalog number G8092; Promega, Madison, WI) was used to detect caspase-3 activity induced by Zika virus infection in human cells. The reagent mixture was reconstituted as described in the protocol from the manufacturer. Polystyrene tissue culture treated and PDL coated white plates were obtained from Greiner Bio-One (Monroe, NC). Cells were seeded in 384- or 1536-well assay plates and cultured at 37 C with 5% CO2 for 16 to 20 hours. The typical cell seeding density in the 1536-well plate assay is 250 cells/well in 3ul medium for SNB-19 cells in tissue culture treated plates. Compounds were added to cells and incubated for one hour before addition of ZIKV solution to cells (2 FFU/cell). After incubation at 37 C with 5% CO2 for 6 hours, the reagent mixture of Caspase-Glo 3/7 assay kit was added to each well, followed by incubation at room temperature for 30 minutes. The luminescence intensity of the assay plates was measured using a ViewLux plate reader (PerkinElmer). Data were normalized by using the cell-containing wells without ZIKV as a negative control (0% induction of caspase 3/7 activity) and wells containing ZIKV infected cells (Caspase-3 activity induced) as a positive control (100% induction of caspase 3 activity). The percentage inhibitions of the increased Caspase-3 activity by small molecule inhibitors were then calculated.

Structure (SMILES)	activity change, negative = inhibition [%]
CC1(C)O[C@@H]2C[C@H]3[C@@H]4C[C@H](F)C5=CC(=O)C=C[C@]5(C)[C@H]4[C@@H](O)C[C@]3(C)[C@]2(C(=O)CO)O1	1.94
N[C@H](Cc1c[nH]c2ccccc12)C(=O)O	-7.98
COc1cccc2c1C(=O)c1c(O)c3c(c(O)c1C2=O)C[C@@](O)(C(=O)CO)C[C@@H]3O[C@H]1C[C@H](N)[C@H](O)[C@H](C)O1	8.9
Cc1c(N(C)CS(=O)(=O)O)c(=O)n(-c2ccccc2)n1C	-11.2
CC1(C)CCC(NC(=O)[C@@H](N)CCC(=O)O)CC1	-4.3
CN1[C@@H]2CC[C@H]1CC(OC(=O)c1c[nH]c3ccccc13)C2 (stereo not given in full)	0.0158
COc1cc(C(=S)N2CCOCC2)cc(OC)c1OC	-7.36
COC(=O)[C@@H]1CC2=CC(=O)CC[C@]2(C)[C@@]23O[C@@H]2C[C@@]2(C)[C@@H](CC[C@@]24CCC(=O)O4)[C@H]13	-9.46
Cc1c(C(N)=O)cc([N+](=O)[O-])cc1[N+](=O)[O-]	-2.94
CC[C@@H](CO)NCCN[C@@H](CC)CO	4.31
CC(C)(Oc1ccc(Cl)cc1)C(=O)O	-9.93
Nc1nc2ncc(CNc3ccc(C(=O)N[C@@H](CCC(=O)O)C(=O)O)cc3)nc2c(=O)[nH]1	10.9
CCOc1ccc(Cc2nccc3cc(OCC)c(OCC)cc23)cc1OCC	8.65
CCCn1c(=O)[nH]c(=O)c2[nH]cnc21	13.9
O=C(O)CCCCC(=O)O	5.01
Cc1c2oc3c(C)ccc(C(=O)N[C@@H]4C(=O)N[C@H](C(C)C)C(=O)N5CCC[C@H]5C(=O)N(C)CC(=O)N(C)[C@@H](C(C)C)C(=O)O[C@@H]4C)c3nc-2c(C(=O)N[C@@H]2C(=O)N[C@H](C(C)C)C(=O)N3CCC[C@H]3C(=O)N(C)CC(=O)N(C)[C@@H](C(C)C)C(=O)O[C@@H]2C)c(N)c1=O (I: T[dV]P[Sar][NMeV] / II: T[dV]P[Sar][NMeV]; ester I:1-I:C, II:1-II:C; linker I:N-II:N via Actinocin(9to1))	12
CC(=O)c1ccc2c(c1)N(CCCN1CCC(CCO)CC1)c1ccccc1S2	14
Oc1ccc(O)cc1	4.13
Cc1ccc(Nc2c(F)cccc2Cl)c(CC(=O)O)c1	-8.68
COc1ccc(CN2CCN(C(c3ccc(F)cc3)c3ccc(F)cc3)CC2)c(OC)c1OC	8.62

Structure (SMILES)	activity change, negative = inhibition [%]
CCCCCC=CCC=CCCCCCCCC(=O)OCC	0.249
OC[C@@H](O)[C@@H](O[C@@H]1O[C@H](CO)[C@H](O)[C@H](O)[C@H]1O)[C@H](O)[C@@H](O)CO	-4.39
N[C@H](CO)C(=O)O	0.998
COc1cccc(CCc2ccccc2OCC(CN(C)C)OC(=O)CCC(=O)O)c1 (stereo not given)	-1.67
COC(=O)CCc1ccc(OCC(O)CNC(C)C)cc1 (stereo not given)	-7.03
C#C[C@]1(O)CC[C@H]2[C@@H]3CCc4cc(OC5CCCC5)ccc4[C@H]3CC[C@@]21C	-3.27
CN1CCC(=C2c3ccccc3Sc3ccccc32)CC1	14.2
CCOC(=O)COc1ccc2c(C)c(CCN(CC)CC)c(=O)oc2c1Cl	2.67
COC1=CC(=O)C[C@@H](C)[C@]12Oc1c(Cl)c(OC)cc(OC)c1C2=O	2.89
Nc1ccn([C@@H]2O[C@H](CO)[C@@H](O)C2(F)F)c(=O)n1	-5.23
CC1(C)O[C@@H]2C[C@H]3[C@@H]4C[C@H](F)C5=CC(=O)CC[C@]5(C)[C@H]4[C@@H](O)C[C@]3(C)[C@]2(C(=O)CO)O1	9.56
CCC(C(=O)OCCN(CC)CC)c1ccccc1 (stereo not given)	-0.856
CCCC(=O)Nc1ccc(OCC(O)CNC(C)C)c(C(C)=O)c1 (stereo not given)	-7.35
CCN1CCC[C@H]1CNC(=O)c1c(OC)ccc(Br)c1OC	-22
NCCCC[C@H](N[C@@H](CCc1ccccc1)C(=O)O)C(=O)N1CCC[C@H]1C(=O)O	0.727
COc1ccc(C2C(=O)c3ccccc3C2=O)cc1	8.41
OC[C@H]1O[C@H](O[C@]2(CCl)O[C@H](CCl)[C@@H](O)[C@@H]2O)[C@H](O)[C@@H](O)[C@H]1Cl	-6.27
COc1c2occc2c(OC)c2c(=O)cc(C)oc12	16.8
CNCC[C@@H](Oc1ccccc1C)c1ccccc1	0.731
CC(=O)O[C@]1(C(C)=O)CC[C@H]2[C@@H]3C[C@H](C)C4=CC(=O)CC[C@]4(C)[C@H]3CC[C@@]21C	20.7

— PubChem BioAssay (NCATS)
